# From PubChem BioAssay (NCATS)
# Records with an inconclusive call do not appear. Active and inactive are the calls of the source. Calls come from the whole dose curve; as a rule, active = well fitted cell-killing curve with a large enough effect; inconclusive = small, poorly fitted or top-dose-only effect, or effect the other way; inactive = no such curve, though single readings can be large or run the other way.
# Assay: Quantitative High-Throughput drug screen in 47 multiple myeloma cell lines against the NCATS MIPE library collection: INA6_PLB cell viability assay (AID 1918965; note: nearly all actives have a fitted effect of over 55% in size)
# Settings: INA6 myeloma viability, CellTiter-Glo ATP luminescence, 48 h; series mostly up to 45.8 µM
# Description: PI: Beverly A. Mock Ph.D.
# Laboratory of Cancer Biology and Genetics,
# Center for Cancer Research, National Cancer Institute,
# National Institute of Health, Bethesda, Maryland
# Drug resistance and disease progression are common in multiple myeloma (MM) patients, underscoring the need for new therapeutic combinations. […] We hypothesized that effective combinations would reduce MYC expression and enhance p16 activity. […] These preclinical data identify potentially useful drug combinations for evaluation in drug-resistant MM and reveal potential mechanisms of combined drug sensitivity.
# Described herein is the primary MIPE qHTS used to cherrypick compounds. Validated compounds were then further tested for potential synergistic activiy.
# [1] Peat TJ, Gaikwad SM, Dubois W, Gyabaah-Kessie N, Zhang S, Gorjifard S, Phyo Z, Andres M, Hughitt VK, Simpson RM, Miller MA, Girvin AT, Taylor A, Williams D, D'Antonio N, Zhang Y, Rajagopalan A, Flietner E, Wilson K, Zhang X, Shinn P, Klumpp-Thomas C, McKnight C, Itkin Z, Chen L, Kazandijian D, Zhang J, Michalowski AM, Simmons JK, Keats J, Thomas CJ, Mock BA. Drug combinations identified by high-throughput screening promote cell cycle transition and upregulate Smad pathways in myeloma. Cancer Lett. 2023 Aug 1;568:216284. doi: 10.1016/j.canlet.2023.216284. Epub 2023 Jun 24. PMID: 37356470; PMCID: PMC10408729.
# SEQUENCE No. (e.g., 1, 2, 3, etc.); […] (e.g., Cells, Incubation, Reagent, etc.); VALUE and DESCRIPTION.
# 1; Cells; 5 uL; white, solid bottom 1536-well Greiner assay plate.
# 2; Compounds; 23 nL; Kalypsis pin tool (Wako USA) equipped with a 1536-well pin head to transfer to the assay plates.
# 3; Incubation; 48 hours; 37C incubation.
# 4; Reagent;5uL; CellTiter Glo (Promega).
# 5; Detector; 425V; Luminescence; Viewlux PerkinElmer.
# NOTES (numbers refer to Sequence numbers above)
# 1. The cell-based screening methods employed in this study were like those previously published. Briefly, the corresponding myeloma cell lines were screened in 1,536-well plates with 500 cells, 5-uL per well for inhibition of cell viability (assessed by measuring ATP levels with CellTiterGlo).
# 2. NCATS MIPE 4.0 library of approved and investigational drugs were added using the Kalypsis pin tool. Wells treated with DMSO only for 100% viability and media only wells for 0% viability were used as controls.
# 3. The assay plates were covered and incubated for 48 hours in a 37C, 5% CO2 incubator with controlled humidity.
# 4. After 48 hours, CellTilter-GloTM luminescent substrate mix (Promega) reagent was added to the assay plate and plates we incubated for 5 min at room temperature.
# 5. Signal was measured as median relative luminescence units on a ViewLux (PerkinElmer) multiplate reader.
# [1] Heske CM, Davis MI, Baumgart JT, Wilson K, Gormally MV, Chen L, Zhang X, Ceribelli M, Duveau DY, Guha R, Ferrer M, Arnaldez FI, Ji J, Tran HL, Zhang Y, Mendoza A, Helman LJ, Thomas CJ. Matrix Screen Identifies Synergistic Combination of PARP Inhibitors and Nicotinamide Phosphoribosyltransferase (NAMPT) Inhibitors in Ewing Sarcoma. Clin Cancer Res. 2017 Dec 1;23(23):7301-7311. doi: 10.1158/1078-0432.CCR-17-1121. Epub 2017 Sep 12. PMID: 28899971; PMCID: PMC6636827.
# Potency is the fitted concentration of half-maximal effect.
row,Compound,Potency
1,CCNC(=O)CC1N=C(c2ccc(Cl)cc2)c2cc(OC)ccc2-n2c(C)nnc21 (stereo not given),6.62 µM (active)
2,O=S(=O)(F)Cc1ccccc1,1.18 µM (active)
3,CC(C)(C)[C@]1(O)C[C@@H]2OC(=O)C[C@@]23C(=O)O[C@@H]2OC(=O)[C@H](O)C213 (stereo not given in full),inactive
4,CC[C@@H](C(N)=O)N1CCCC1=O,inactive
5,c1ccc(CCCN2CCN(CCOC(c3ccccc3)c3ccccc3)CC2)cc1,20.9 µM (active)
6,c1cc2c(cc1[C@H]1OC[C@H]3[C@H]1CO[C@H]3c1ccc3c(c1)OCO3)OCO2,inactive
7,CCN1CCN(C(=O)Cc2ccc(Nc3ncc(F)c(Nc4ccc(C(=O)Nc5ccccc5Cl)cc4)n3)cc2)CC1,0.935 µM (active)
8,COc1ccc2c(c[n+](C)c3c4cc5c(cc4ccc23)OCO5)c1OC,8.33 µM (active)
9,CC(N[C@H]1C[C@H]1c1ccccc1)c1ccc2c(c1)OCCO2 (stereo not given in full),inactive
10,CC[C@@H]1[C@@H](C)O[C@@](O)([C@@H](C)[C@H](O)[C@H](C)[C@H]2OC(=O)C=CC=C[C@@H](C)[C@@H]([C@@H](C)[C@@H](O)[C@H](C)[C@@]3(O)C[C@H](O[C@H]4C[C@H](O)[C@H](O)[C@H](C)O4)[C@H](CC)[C@@H](C)O3)OC(=O)C=CC=C[C@@H]2C)C[C@H]1O[C@H]1C[C@H](O)[C@H](O)[C@H](C)O1,1.05 µM (active)
11,CCC(=O)OC1CCC2C3CCC4=CC(=O)CC[C@@]4(C)C3CC[C@]12C (stereo not given in full),20.9 µM (active)
12,C=C[C@@H]1CN2CCC1C[C@H]2[C@H](O)c1ccnc2ccccc12 (stereo not given in full),20.9 µM (active)
13,CC1(N2CCC(n3c([C@@H]4CCCNC4)nc4ccccc43)CC2)CCCCCCC1,14.8 µM (active)
14,CN1[C@H]2CC(O)C[C@H]1[C@H]1O[C@H]12 (stereo not given in full),8.33 µM (active)
15,C=CCON=C(C[C@H]1O[C@@H]2O[C@]3(C)CC[C@@H]4[C@H](C)CC[C@@H]([C@H]1C)[C@@]24OO3)[C@H]1O[C@@H]2O[C@]3(C)CC[C@H]4[C@H](C)CC[C@@H]([C@@H]1C)[C@@]24OO3,0.469 µM (active)
16,CC(C)[C@]12O[C@@H]1[C@@H]1O[C@]13[C@]1(O[C@H]1C[C@@H]1C4=C(CC[C@@]13C)C(=O)OC4)[C@H]2O,inactive
17,CC(=Cc1csc(C)n1)[C@@H]1C[C@H]2O[C@]2(C)CCC[C@H](C)[C@@H](O)[C@@H](C)C(=O)C(C)(C)[C@@H](O)CC(=O)O1,inactive
18,COc1cc([C@@H]2c3cc4c(cc3[C@@H](O)C3COC(=O)C32)OCO4)cc(OC)c1O (stereo not given in full),0.0418 µM (active)
19,C#CC1(O)CCC2C3CCC4=CC(=O)CCC4(C)C3CCC21C (stereo not given),inactive
20,Cc1c(C(=O)Nc2cccc(C(F)(F)F)c2)cc(-c2ccccc2)n1CCCN1CCOCC1,16.6 µM (active)

row,Compound,Potency
1,Cc1ccccc1-n1c(Cn2ncc3c(N)ncnc32)nc2cccc(C)c2c1=O,0.235 µM (active)
2,CCCC[N+]1(C)[C@H]2CC(OC(=O)[C@H](CO)c3ccccc3)C[C@H]1[C@H]1O[C@H]12 (stereo not given in full),2.35 µM (active)
3,C[C@]12CC[C@H]3[C@@H](CCC4=CC(=O)CC[C@@]43C)[C@H]1CC[C@H]2O,inactive
4,C[C@]12Cc3cn[nH]c3C[C@@H]1CC[C@@H]1[C@H]2CC[C@@]2(C)[C@H]1CC[C@]2(C)O,inactive
5,N=c1c2c(-c3ccccc3)c(-c3ccccc3)n(Cc3ccccc3)c2ncn1C1CCC(O)CC1 (stereo not given),0.209 µM (active)
6,C[C@@H]1CC[C@@]2(OC1)O[C@H]1C[C@H]3[C@@H]4CC=C5C[C@@H](O[C@@H]6O[C@H](CO)[C@@H](O[C@@H]7O[C@@H](C)[C@H](O)[C@@H](O)[C@@H]7O)[C@H](O)[C@@H]6O[C@@H]6O[C@@H](C)[C@H](O)[C@@H](O)[C@@H]6O)CC[C@]5(C)[C@@H]4CC[C@]3(C)[C@@H]1[C@H]2C,5.26 µM (active)
7,Cc1c(C(=O)c2cccc3ccccc23)c2cccc3c2n1[C@H](CN1CCOCC1)CO3,23.5 µM (active)
8,COc1ccc2c(c1)[C@]13CCCCC1C(C2)N(C)CC3 (stereo not given in full),inactive
9,CC=C(C)C(=O)O[C@H]1C(C)=C2[C@@H]3OC(=O)[C@@](C)(O)[C@@]3(O)[C@@H](OC(=O)CCC)C[C@](C)(OC(C)=O)[C@@H]2[C@@H]1OC(=O)CCCCCCC,0.0935 µM (active)
10,NC1CC1c1ccccc1 (stereo not given),inactive
11,CC1=C(O)C(=O)C=C2C1=CC=C1[C@@]2(C)CC[C@@]2(C)[C@@H]3C[C@](C)(C(=O)O)CC[C@]3(C)CC[C@]12C,0.743 µM (active)
12,C[C@H]([C@H](O)CCC(C)(C)O)[C@H]1CC[C@@]2(O)C3=CC(=O)[C@@H]4C[C@@H](O)[C@@H](O)C[C@]4(C)[C@@H]3CC[C@]12C,inactive
13,CSCC[C@@H](NC(=O)[C@@H](Cc1ccccc1)NC(=O)CNC(=O)CNC(=O)[C@@H](N)Cc1ccc(O)cc1)C(=O)O,inactive
14,C[C@@H]1CC[C@H]2[C@@H](C)C(=O)O[C@@H]3O[C@@]4(C)CC[C@H]1[C@]32OO4,1.18 µM (active)
15,CC[C@@]1(O)C(=O)OCc2c1cc1n(c2=O)Cc2cc3ccccc3nc2-1,0.0209 µM (active)
16,CC(=Cc1csc(C)n1)[C@@H]1C[C@H]2O[C@@H]2CCC[C@H](C)[C@@H](O)[C@@H](C)C(=O)C(C)(C)[C@@H](O)CC(=O)O1,inactive
17,CC(=CCCC1=CCC(C2=CC(=O)OC2O)OC1O)CCC1=C(C)CCCC1(C)C (stereo not given),inactive
18,C[C@H]1CCCC=CC2C[C@H](O)C[C@@H]2[C@H](O)C=CC(=O)O1 (stereo not given in full),inactive
19,O=C1CCC[C@@H]2[C@H]3CCCN4CCC[C@@H](CN12)[C@@H]34,inactive
20,CC(C)(C)c1cc(C=C(C#N)C#N)cc(Br)c1O,4.18 µM (active)
